The results in this text go back to PubChem BioAssay (NCATS).

Inconclusive results are not listed. Active and inactive are the calls of the source. Calls come from the whole dose curve; as a rule, active = well fitted curve in the direction sought with a large enough effect; inconclusive = small, poorly fitted or top-dose-only effect, or another doubt; inactive = no such curve, though single readings can be large; an effect the other way counts as inactive or inconclusive. Square brackets hold non-standard residues; d marks the D form. Peptide text beside a SMILES is read from it. ξ: configuration not given here. ξL = CC(C)CC(N)C(=O)O

Experiment [1] in a line: OV-KATE Cancer Cell Toxicity qHTS against the NCATS CANVASS Library (AID 1347345). Note: potency is the fitted concentration of half-maximal effect. The procedure, abridged:
(§1)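 Bortezomib titration and single-dose wells served as plate controls. Test compounds, 11 points, acted on 1000 cells/well for 72 h at 37 degrees C; CellTiter-Glo luminescence quantified remaining viable cells.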

Experiment [2] in a line: HPAF-II Cancer Cell Toxicity qHTS against the NCATS CANVASS Library (AID 1347346). Note: nearly all actives have a fitted effect of over 55% in size. Note: potency is the fitted concentration of half-maximal effect. Summed up: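 Using 1000 HPAF-II cells per well, we titrated compounds over 11 concentrations for 72 h at 37 degrees C/5% CO2, with bortezomib as control. Cell survival was quantified by CellTiter-Glo luminescence.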
Experiment [3] is described as follows: UWB1.289 Cancer Cell Toxicity qHTS against the NCATS CANVASS Library (AID 1347347). Note: nearly all actives have a fitted effect of over 60% in size. Note: potency is the fitted concentration of half-maximal effect. Summed up:
as §1

Experiment [4] is described as follows: OV-SAHO Cancer Cell Toxicity qHTS against the NCATS CANVASS Library (AID 1347348). Note: nearly all actives have a fitted effect of over 55% in size. Note: potency is the fitted concentration of half-maximal effect. Summed up:
as §1

Experiment [5] can be described thus: SW1088 Cancer Cell Toxicity qHTS against the NCATS CANVASS Library (AID 1347350). Note: nearly all actives have a fitted effect of over 75% in size. Note: potency is the fitted concentration of half-maximal effect. The procedure, abridged:
as §1

A short description of experiment [6]: U-118MG Cancer Cell Toxicity qHTS against the NCATS CANVASS Library (AID 1347351). Summed up:
as §1

Experiment [7] can be described thus: COV-362 Cancer Cell Toxicity qHTS against the NCATS CANVASS Library (AID 1347352). Note: series mostly up to about 38 µM. Summed up: (§2)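 Using an ATP-based luminescent reagent after three days of treatment, toxicity is scored across an eleven-concentration range in wells holding 1000 cells each.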
Experiment [8] can be described thus: UWB1.289-WTBRCA1 Cancer Cell Toxicity qHTS against the NCATS CANVASS Library (AID 1347354). Note: potency is the fitted concentration of half-maximal effect. Summed up:
as §2

The nature of experiment [9]: HEK293 12hr Apoptosis Induction qHTS against the NCATS CANVASS Library (AID 1347361). Summed up:
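500 HEK293 cells/well; cpds pin-transferred, 11-pt conc series; 12 h, 37 degrees C/5% CO2; Caspase-Glo 3/7 added, 15 min RT dark; luminescence.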

The nature of experiment [10]: KB-8-5-11 Cancer Cell Toxicity qHTS against the NCATS CANVASS Library (AID 1347364). Note: nearly all actives have a fitted effect of over 75% in size. Note: potency is the fitted concentration of half-maximal effect. The procedure, abridged:
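Luminescent ATP signal (CellTiter-Glo, 10 min at room temperature) measured cell survival of KB-8-5-11 after 72 hr compound treatment. For confirmation, the cells were also grown with 1uM tariquidar.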

Experiment [11] can be described thus: qHTS for Hypoxia signaling pathway (HIF-1) agonists against the NCATS CANVASS Library (AID 1347375). The procedure, abridged: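 An HRE-beta-lactamase ME-180 line is exposed for 17 h to an 11-point compound series, then read by CCF4-AM FRET. Cytotoxicity is measured in parallel in the same wells with CellTiter-Glo, and autofluorescence is checked separately.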

The nature of experiment [12]: qHTS assay for small molecule disruptors of mitochondrial membrane potential screened against the NCATS CANVASS Library (AID 1347389). Note: nearly all actives have a fitted effect of over 60% in size. Note: potency is the fitted concentration of half-maximal effect. Summed up:
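Cells (HepG2) seeded the day before received compound or DMSO for 1 hr, then Mito-MPS dye for 30 min at 37C; emission at 590 nm over 535 nm gave the polarization signal.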

A short description of experiment [13]: Secretion counterscreen for inhibitors of the SERCaMP assay screened against the NCATS CANVASS Library (AID 1347390).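 Note: light from luciferase secreted into medium read as a measure of general secretion.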 Note: potency is the fitted concentration of half-maximal effect. The procedure, abridged: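 Luminescence from constitutively secreted GLuc in SH-SY5Y-GLuc STOP cells, read after coelenterazine addition, served as read-out. Compounds tested 0.001 - 77 uM for 20 h at 37C; Brefeldin A as positive control.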

A short description of experiment [14]: qHTS for activators of Nrf2/ARE signaling pathway screened against the NCATS CANVASS Library (AID 1347391). Note: nearly all actives have a fitted effect of over 60% in size. Note: potency is the fitted concentration of half-maximal effect. Summed up: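 Activation of Nrf2/ARE was scored in ARE-bla HepG2 cells after 16 h compound exposure using CCF4 beta-lactamase fluorescence ratio readings.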
The nature of experiment [15]: qHTS for activators of dead-cell proteases activity screened against the NCATS CANVASS Library (AID 1347392).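 Note: luminescence from protease leaking out of membrane-damaged cells cleaving impermeant substrate; rising signal means more cytotoxicity.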 Summed up:
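HepG2, 2000 cells/well, 18 h attach; cpd 11-pt, 5 h 37C 5% CO2; CytoTox-Glo (AAF-aminoluciferin) 15 min RT; luminescence read.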

The nature of experiment [16]: qHTS for inhibitors of ER calcium dysfunction: SERCaMP assay screened against the NCATS CANVASS Library (AID 1347393). Note: nearly all actives have a fitted effect of over 40% in size. Note: potency is the fitted concentration of half-maximal effect. Summed up:
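SH-SY5Y GLuc-SERCaMP, 1000 cells/well, 4 h attach; cpd 16 h, 37C/5% CO2; thapsigargin (added as 6x 600 nM) 4 h; coelenterazine; luminescence. Reduced reporter release = ER Ca stabilization.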

A short description of experiment [17]: qHTS for inhibitors of Wild type Zika virus screened against the NCATS CANVASS Library (AID 1347396).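 Note: ATP luminescence of surviving cells so rescue from viral cell killing; series mostly up to about 46 µM.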 Summed up:
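Protection against wild-type Zika cytopathic effect is measured in African green monkey Vero 766 cells exposed to an 11-point compound series. Surviving cells are quantified by CellTiter Glo luminescence after 72 h.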

Experiment [18] is described as follows: Redox Reaction Profiling qHTS: Assay Interference Panel against the NCATS CANVASS Library (AID 1347401). The procedure, abridged: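 Fluorescence read-out (525 nm excitation, 598 nm emission) at time zero and after 15 min in the dark tracked resorufin formation. Mix: 5 uM resazurin, 200 uM DTT, HEPES pH 7.3 buffer with NaCl.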
Experiment [19] in a line: HPAF-II 12hr Apoptosis Induction qHTS against the NCATS CANVASS Library (AID 1347358). The procedure, abridged: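 Twelve-hour compound exposure of HPAF-II cells in DMEM with 10% FBS, then luminescent Caspase-Glo 3/7 detection after 15 min at room temperature; doxorubicin control.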
A short description of experiment [20]: qHTS for Antimalaria activity screened against the NCATS CANVASS Library (AID 1347380). Note: nearly all actives have a fitted effect of over 40% in size. Note: potency is the fitted concentration of half-maximal effect. Summed up: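 Measures proliferation or cytotoxicity against Dd2 blood stages in 72 h cultures, 11-point qHTS dosing, with SYBR Green fluorescence as read-out; dihydroartemisinin titration served as control.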

Regarding `CC(CCC[C@]1(C)C(=O)C=C[C@@]23C[C@]4(C)O[C@@H](C[C@@H]4[C@H]2O)C31)C(=O)O` (some centres not stated), the Potency result in [1], in experiment [2], in experiment [3], in experiment [4], in experiment [5] and in [6] was “inactive” throughout. For the same compound, the Potency entry in experiment [7], in experiment [8], in experiment [10], in experiment [12], in experiment [13] and in [14] was “inactive” in each case. The Potency entry in experiment [15], in experiment [16] and in experiment [18] was “inactive” in each case. For the same compound, the compound was called inactive in experiment [9], in experiment [11] and in experiment [17].

Regarding `COc1c(O)cc(O)c2c(=O)cc(-c3ccccc3)oc12`, the Potency entry in [1], in [2], in experiment [4], in [5], in experiment [7] and in experiment [8] was “inactive” throughout. Further, the Potency entry in [19], in [20], in [13], in experiment [15] and in experiment [16] was “inactive” each time. Besides, the call in experiment [9] and in experiment [11] was inactive.

In the case of `C/C=C/[C@H]1[C@H]2C(=O)c3c(O)c(C)c(O)c(C)c3[C@]1(C(=O)O)C(=O)C=C2C`, the Potency entry in experiment [1], in [2], in experiment [3], in experiment [4], in experiment [5] and in experiment [6] was “inactive” throughout. In addition, the Potency entry in experiment [7], in experiment [8], in experiment [19], in experiment [10], in experiment [20] and in experiment [12] was “inactive” throughout. For the same compound, the Potency result in experiment [13], in experiment [14], in experiment [15] and in experiment [16] was “inactive” throughout. The compound was called inactive in [9], in experiment [11] and in experiment [17].

As to `C[C@@]12C[C@@H](C[C@@H]3C(=O)O[C@@H](c4ccoc4)[C@H](OC(=O)c4ccccc4)[C@@H]31)OC2=O`, the Potency entry in experiment [1], in [2], in experiment [3], in experiment [4], in experiment [5] and in [6] was “inactive” in each case. For the same compound, the Potency result in [7], in experiment [8], in experiment [10], in experiment [20], in experiment [12] and in [13] was “inactive” in each case. In addition, the Potency entry in experiment [14], in experiment [16] and in [18] was “inactive” throughout. In addition, the result in [11] and in [17] was inactive.

In the case of `O=C1CC(c2ccc(O)cc2)Oc2cc(O)cc(O)c21` (configuration not stated), the Potency entry in [1], in experiment [2], in [3], in [4], in experiment [5] and in experiment [6] was “inactive” in each case. The Potency entry in [7], in [8], in experiment [19], in experiment [10], in [13] and in experiment [14] was “inactive” throughout. Further, the Potency entry in [15] and in experiment [18] was “inactive” in each case. The compound was called inactive in [9] and in experiment [17].

Turning to `C=C(C)C(=O)O[C@H]1C[C@@]2(C)OC(=CC2=O)/C(C)=C\[C@H]2OC(=O)C(=C)[C@H]12`, the Potency in experiment [1] was 2.11 µM (active); in [2] it was 6.68 µM (active); in experiment [3], 9.41 µM (active); in experiment [4], 5.29 µM (active); in experiment [5], 6.68 µM (active); in experiment [8], 10.6 µM (active). For the same compound, the Potency in experiment [10] is 2.96 µM (active); in [20], 0.265 µM (active); in experiment [12], 18.6 µM (active); in experiment [13] it was 3.05 µM (active); in experiment [16], 0.216 µM (active). Besides, the Potency result in [19] and in experiment [18] was “inactive” each time.

As to `O=c1cc(-c2ccc(O)cc2)oc2cc(O)c([C@@H]3OC(CO)[C@H](O)[C@@H](O)[C@H]3O)c(O)c12` (some centres not stated), the Potency entry in experiment [1], in experiment [2], in experiment [3], in experiment [4], in experiment [5] and in [6] was “inactive” in each case. For the same compound, the Potency entry in experiment [7], in experiment [8], in [10], in experiment [20], in experiment [12] and in experiment [13] was “inactive” throughout. The Potency result in experiment [14] and in [16] was “inactive” in each case. For the same compound, the compound was called inactive in [9], in experiment [11] and in experiment [17].

`CN1CC[C@@]23c4ccccc4N[C@@H]1[C@@]21CCN(C)[C@@H]3Nc2ccccc21`: the Potency entry in [1], in [2], in experiment [3], in [4], in experiment [5] and in experiment [6] was “inactive” in each case. The Potency entry in experiment [7], in experiment [8], in experiment [10], in [12], in [13] and in experiment [14] was “inactive” each time. Besides, the Potency result in [18] is “inactive”. For the same compound, in experiment [20], the Potency was 0.0075 µM (active). The result in experiment [17] was inactive.

`COC(=O)c1cccc2oc(-c3cccc4oc(-c5c(C)cccc5O)nc34)nc12`: the Potency entry in [1], in [6], in [19] and in [13] was “inactive” throughout. In addition, the Potency was 2.66 µM (active) in experiment [2], 5.29 µM (active) in [3], 0.168 µM (active) in [5] and 1.86 µM (active) in experiment [14]. Also, the result in [9], in experiment [11] and in [17] was inactive.

For the compound `CC[C@@H](C)[C@H]1NC(=O)C(CC(C)C)NC(=O)[C@@H](CC(C)C)NC(=O)[C@H](Cc2c[nH]c3ccccc23)NC(=O)CNC(=O)[C@@H](CC(N)=O)NC1=O` (stereo partly drawn) (cyclo(GW[dL][ξL][dI][dN])), the Potency result in experiment [1], in [2], in experiment [3], in experiment [7], in experiment [8] and in experiment [19] was “inactive” each time. Besides, the Potency result in [13], in [14], in [16] and in experiment [18] was “inactive” each time. Moreover, the Potency in experiment [5] is 11.9 µM (active). Besides, the compound was classed as inactive in [11] and in [17].
